PLK1 PBD inh: qHTS for Inhibitors of PLK1-PDB (polo-like kinase 1 - polo-box domain): Primary Screen. Serine/threonine-protein kinase PLK1 (Homo sapiens), P53350. hit rate 2.8% among 360,000. Plk1 PBD binding of FITC phosphopeptide, fluorescence polarization. Potency, µM, for inactives: max response, negative = inhibition, actives largely listed as inhibitors; also: potency is read from the fitted curve at half-maximal effect; series mostly up to about 57 µM; nearly all actives have a fitted effect of over 65% in size
PI5P4K alpha inh: qHTS for Inhibitors of phosphatidylinositol 5-phosphate 4-kinase (PI5P4K); Phosphatidylinositol 5-phosphate 4-kinase type-2 alpha (Homo sapiens), P48426; AID 652105, 2013; PI5P4Kalpha enzyme, ADP-Glo luminescence, 60 min; active compounds read low; hit rate 1.2% among 330,000; max response, %; active = max response of -50% or lower; inconclusive = between -30% and -50%; inactive = -30% or higher; also: value at the top dose of about 77 µM
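PI5P4Kalpha ADP-Glo assay; 5 microM ATP final; 60 min RT reaction; HEPES pH 7.4/EGTA/CHAPS, 5% DMSO; controls lacking substrate or enzyme; luminescent end-point.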
USP1-UAF1 inh: Inhibitors of USP1/UAF1: Primary Screen; hit rate 0.23% among 390,000; Potency, µM (doses to about 57.1 µM), for the others: at the highest dose activity change, negative = inhibition, hits mostly inhibitors; recombinant USP1/UAF1, Ub-Rhodamine cleavage fluorescence; Ubiquitin carboxyl-terminal hydrolase 1 (Homo sapiens), O94782; also: potency is read from the fitted curve at half-maximal effect; nearly all actives have a fitted effect of over 60% in size
Target sequence (O94782 whole entry, looked up): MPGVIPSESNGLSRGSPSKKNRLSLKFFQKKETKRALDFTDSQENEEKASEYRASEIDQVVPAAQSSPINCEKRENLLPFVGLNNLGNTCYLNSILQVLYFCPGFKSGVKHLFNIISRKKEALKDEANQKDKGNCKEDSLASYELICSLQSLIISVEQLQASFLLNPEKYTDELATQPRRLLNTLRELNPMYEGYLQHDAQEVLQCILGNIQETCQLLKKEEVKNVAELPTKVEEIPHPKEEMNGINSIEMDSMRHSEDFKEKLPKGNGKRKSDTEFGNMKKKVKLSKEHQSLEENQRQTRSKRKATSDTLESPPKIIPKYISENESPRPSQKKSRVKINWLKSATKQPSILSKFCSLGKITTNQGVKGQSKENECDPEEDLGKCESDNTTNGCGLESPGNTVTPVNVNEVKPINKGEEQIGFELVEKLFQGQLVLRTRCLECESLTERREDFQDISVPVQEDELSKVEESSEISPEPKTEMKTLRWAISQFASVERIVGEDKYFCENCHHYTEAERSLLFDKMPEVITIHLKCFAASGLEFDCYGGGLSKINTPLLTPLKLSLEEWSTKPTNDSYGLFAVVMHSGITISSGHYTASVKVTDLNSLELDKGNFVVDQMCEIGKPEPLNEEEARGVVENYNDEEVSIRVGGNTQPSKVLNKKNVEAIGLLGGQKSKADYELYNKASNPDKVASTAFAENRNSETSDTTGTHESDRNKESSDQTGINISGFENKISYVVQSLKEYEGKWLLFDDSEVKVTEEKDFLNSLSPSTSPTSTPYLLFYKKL
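1 nM enzyme complex + cpd, 15 min RT; start with Ub-Rho 150nM final; kinetic fluorescence ex 480/em 540, 6 reads q60 s. Buffer 50mM HEPES pH 7.8, 0.5mM EDTA, 0.1 mg/ml BSA, 1mM TCEP, 0.01% Tween-20.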
WRN helicase inh: qHTS for Inhibitors of WRN Helicase; hit rate 0.46% among 360,000; AID 651768, 2012; WRN helicase unwinding, fluorescent forked duplex, kinetic; Bifunctional 3'-5' exonuclease/ATP-dependent helicase WRN (Homo sapiens), Q14191; Potency, µM (titrated, usually from 114 µM), inactives show at the highest dose activity change, negative = inhibition, hits mostly inhibitors; also: potency is read from the fitted curve at half-maximal effect; nearly all actives have a fitted effect of over 55% in size
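Enzyme (20 nM final) and test compound sit together 15 min at room temperature before substrate addition. Substrate is a single-forked duplex oligonucleotide (100 nM) labelled with fluorophore and quencher, with 2 mM ATP; helicase unwinding raises red fluorescence, read kinetically.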
USP2a block: qHTS Assay for Inhibitors of Ubiquitin-specific Protease USP2a Using CHOP2 as the Reporter; Ubiquitin carboxyl-terminal hydrolase 2 (Homo sapiens), O75604; USP2 core, Ub-CHOP2 coupled fluorogenic reporter, 485/531; Potency, µM (series often up to 38.3 µM), for the others: at the highest dose activity change, negative = inhibition, hits mostly inhibitors; hit rate 0.01% among 330,000; AID 463254, 2010;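 also: potency is read from the fitted curve at half-maximal effect; plate controls were DMSO wells for no effect and full inhibition by NEM control for full effect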
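USP2 core (10nM final) preincubated 30min RT with compound in 20mM Tris-HCl pH 8.0, 2mM CaCl2, 2mM beta-mercaptoethanol, 0.05% CHAPS; 25nM Ub-CHOP2 plus 25nM reporter substrate added, fluorescence (Ex485/Em531) read after 60min.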
* marks the source's active call; other numbers are inactive results; ? = inconclusive; / = no result given; [ ] = another dose, or the depositor's remark. Shown are actives, neighbours in structure and some others; about 3.3% of the full set was active somewhere. Unless noted, calls follow the shape of the dose curve; as a rule, active = well fitted curve in the direction sought with a large enough effect; inconclusive = small, poorly fitted or top-dose-only effect, or another doubt; inactive = no such curve, though single readings can be large; an effect the other way counts as inactive or inconclusive. Unless noted, % is scaled to controls: 0 for no effect and ±100 for the full control effect.

SMILES | PLK1 PBD inh | PI5P4K alpha inh | USP1-UAF1 inh | WRN helicase inh | USP2a block
COc1ccc(/C=C(/C(=O)c2cccs2)N2C=CC=CC2=C(C#N)C#N)cc1 | 6µM* | 3 | -26% | -15% | 3%
O=C(O)c1ccc(Nc2nc(-c3ccccc3)nc3ccccc23)cc1 | 19µM* | -2 | ? | 0% | -2%
COc1ccccc1/C=C/C=N/NC(=O)c1ccccn1 | -8% | 0 | -8% | -11% | 1%
COc1ccccc1C(=O)N1CCC(c2noc(-c3ccc(S(=O)(=O)N4CCCC4)cc3)n2)CC1 | / | / | -1% | / | /
O=C(OCc1cc(=O)n2nc(-c3cccs3)sc2n1)c1ccc(Cl)cc1 | / | / | -26% | / | /
O=C(Cn1c2ccccc2c(=O)c2ccccc21)N/N=C/c1ccc(N2CCCC2)c([N+](=O)[O-])c1 | -5% | -17 | -17% | -9% | 3%
Cc1c(C(=O)N2CCN(c3cccc(Cl)c3)CC2)cccc1[N+](=O)[O-] | 30µM* | -21 | -20% | 4% | -1%
O=C(O)COc1ccc(-c2nccc(-c3ccccn3)n2)cc1 | 19µM* | -24 | -10% | -16%[57.1 µM] | -7%
CCOC(=O)CC1(NC(=O)C2CCC(=O)N(Cc3ccccc3F)C2)CCCCC1 (stereo not given) | 27µM* | -1 | -5% | 12% | 0%
Cc1ccc(Nc2c3c(nc4nncn24)CCC3)c(C)c1 | / | / | -23% | / | /
Cc1ccc(S(=O)(=O)N2Cc3ccccc3CC2C(=O)Nc2ccc3c(c2)OCO3)cc1 (stereo not given) | -16% | -51* | -25% | -36% | -6%
Cc1c(N(C)C(=O)c2ccco2)c(=O)n(-c2ccccc2)n1C | 27µM* | -12 | -12% | 4% | 1%
CCOc1ccc(S(=O)(=O)Nc2ccc3c(c2)N(C(C)=O)CCC3)cc1 | / | / | 2% | / | /
S=c1[nH]c2ccccc2n1CCOc1ccccc1 | 19µM* | -1 | -26% | 7% | -4%
CCCCN(C(=O)c1cc(-c2ccc(F)cc2)nc2ccccc12)c1c(N)n(CCCC)c(=O)[nH]c1=O | -7% | -4 | -5% | 9% | 2%
O=c1[nH]nc(N/N=C/c2ccc(Cl)cc2Cl)c(=O)[nH]1 | 24µM* | -26 | -21% | -4% | 2%
Cc1ccc(OCc2nc(C#N)c(N3CCN(Cc4ccccc4)CC3)o2)cc1 | 27µM* | -10 | -12% | -6% | 3%
CN1CCN(CCCNC(=O)c2cnn(-c3ccccc3)c2-n2cccc2)CC1 | / | / | -7% | / | /
COc1ccc(-c2nn(C)c3sc(C(=O)NCc4ccco4)cc23)cc1OC | 27µM* | -8 | -14% | -17% | 0%
Cc1ccc(NNC(=S)Nc2ccc(C(C)C)cc2)c(C)c1 | 17µM* | 0 | -9% | -24% | 0%
CCc1nnc(NCC(=O)N2CCc3ccccc32)s1 | 24µM* | -24 | -11% | -25% | -6%
CCc1ccc2oc(C(=O)N(Cc3ccc(N(C)C)cc3)Cc3ccco3)c(C)c2c1 | / | / | -6% | / | /
Cc1nc(-c2ccccc2)sc1CCNC(=O)C(=O)Nc1ccc2c(c1)OCO2 | / | / | -26% | / | /
CCOc1ccc(CNC(=O)Cn2nc(C)c3c(C)n(-c4ccc(C)cc4)nc3c2=O)cc1 | 30µM* | -1 | -26% | -4% | 3%
O=C1C(=C(I)I)c2ccccc2-c2ccccc21 | 4.7µM* | 5 | 28µM* | ? | /
SMILES | PLK1 PBD inh | PI5P4K alpha inh | USP1-UAF1 inh | WRN helicase inh | USP2a block
O=C(COCc1cc(-c2cccs2)on1)Nc1cccc(Cl)c1Cl | / | / | -1% | / | /
CC(=O)Nc1cccc(C(=O)NNC(=O)c2ccc(NS(=O)(=O)c3cccs3)cc2)c1 | -12% | 0 | 2% | 2% | /
COCCNC(=O)c1ccc2c(c1)NC(=O)C(CS(=O)(=O)Cc1ccc(F)cc1Cl)N2 (stereo not given) | / | / | -22% | / | /
O=C(CC1SC(=O)N(c2ccccc2)C1=O)Nc1ccc(Cl)cc1 (stereo not given) | 11µM* | -9 | 3% | 25µM* | 0%
COc1cc(-c2c(C#N)c(=O)[nH]c3c2c(C)nn3-c2ccccc2)ccc1O | -23% | -63* | -17% | ? | 2%
COc1ccc(S(=O)(=O)N2CCOC2CNC(=O)C(=O)NCc2ccccc2Cl)cc1 (stereo not given) | -3% | 11 | -13% | -35% | 2%
COc1ccc(N=C2SCC(=O)N2C)cc1 | -22% | 0 | 1% | 2% | /
CCc1ccc(NC(=O)c2cnn3ccccc23)cc1 | -4% | ? | -22% | 2% | 3%
O=C(C1CCCN(Cc2cccc(Cl)c2)C1)N1CCCCC1 (stereo not given) | 19µM* | -10 | -18% | 14% | 1%
Cc1ccc(-c2nc(NC(=O)CSc3nc(C)nc4sc5c(c34)CCCC5)ns2)cc1 | / | / | -6% | / | /
CN(C)S(=O)(=O)c1ccc2c(c1)N(CC(=O)Nc1ccc(F)cc1)C(=O)CS2 | / | / | -26% | / | /
Cn1c(NCc2ccccc2)nc2cc(-c3ccccc3)sc2c1=O | 0% | 1 | / | 0% | /
O=C(Nc1cc2c(cc1C(=O)c1ccccc1Br)OCCO2)c1ccccc1 | / | / | 0% | / | /
COc1ccc(NC(=O)CSc2ccc3nc(-c4ccccc4)cn3n2)c(OC)c1 | / | / | -14% | / | /
CC(=O)Nc1ccc(S(=O)(=O)N(Cc2ccccc2)Cc2ccccc2)cc1 | / | / | -24% | / | /
Cc1cc(SCc2cccc([N+](=O)[O-])c2)nc(=O)[nH]1 | -18% | ? | -7% | -11% | -1%
COc1ccc(N2CCC(CNC(=S)Nc3ccc(C)cc3C)C2)cc1 (stereo not given) | ? | 5 | -24% | 0% | -1%
NS(=O)(=O)c1ccc(NC(=S)N2CCN(c3ccccc3Cl)CC2)cc1 | -7% | 0 | -8% | 3% | 2%
CCOC(=O)c1ccc(-n2c(N)c(C(=O)NCc3ccco3)sc2=S)cc1 | 24µM* | / | -21% | -15% | -1%
CCCn1c(N)c(N(CCOC)C(=O)c2cc(Cl)nc3ccccc23)c(=O)[nH]c1=O | -2% | -5 | -15% | 0% | -1%
CS(=O)(=O)c1ccc2nc(N)sc2c1 | -15% | -5 | -9% | 0% | 1%
O=C(O)c1ccc(N/N=C/c2ccc(OC(=O)c3ccccc3Cl)cc2)cc1 | 30µM* | 1 | -7% | 1% | 0%
CCC1=Nc2cc(C(=O)N3CCCCC3)ccc2Sc2ccc(C)cc21 | -12% | -7 | -25% | -2% | 3%

Bioassay records as filed in PubChem.
